From PubChem BioAssay AID1159580 (chemical genetic matrix, 2015)
Among all 5,500 compounds or so, about 2,000 (36%) were called active. Another 18% or so got no clear call; they are omitted. No stated cut-off is given here; in the data, active means normalized growth mostly below about 0.91 (no sharp cut-off); inconclusive means no clear call, values can overlap the other calls; inactive means mostly above about 0.92. Some of the results follow.

Assay: chemical genetic growth profiling, strain panel (AID 1159580);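 further: tested at 20 µM; growth read once vehicle control cultures reached saturation at 30 °C; 1 = growth at the plate median or of vehicle wells; lower values mean less growth of the strain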
Settings: S. cerevisiae deletion strains, growth OD
[1] = locus YHR030C, strain SLT2, hits give low values
[2] = locus YHR079C, strain IRE1, hits give low values
[3] = locus YJL095W, strain BCK1, hits give low values
[4] = locus YJR066W, strain TOR1, hits give low values
[5] = locus YLR113W, strain HOG1, hits give low values
[6] = locus YNL183C, strain NPR1, hits give low values
[7] = locus YOR231W, strain MKK1, hits give low values
[8] = locus YPL256C, strain CLN2, hits give low values
[9] = locus YAL021C, strain ccr4, hits give low values
[10] = locus YAL026C, strain drs2, hits give low values
[11] = locus YAL030W, strain snc1, hits give low values
[12] = locus YBL061C, strain skt5, hits give low values
[13] = locus YBR009C, strain hhf1, hits give low values
[14] = locus YBR023C, strain chs3, hits give low values
[15] = locus YBR171W, strain sec66, hits give low values
[16] = locus YBR231C, strain swc5, hits give low values
[17] = locus YBR279W, strain paf1, hits give low values
[18] = locus YCL011C, strain gbp2, hits give low values
[19] = locus YCL016C, strain dcc1, hits give low values
[20] = locus YCL061C, strain MRC1, hits give low values
[21] = locus YCL069W, strain vba3, hits give low values
[22] = locus YCR088W, strain abp1, hits give low values
[23] = locus YDL005C, strain med2, hits give low values
[24] = locus YDL040C, strain nat1, hits give low values
[25] = locus YDR001C, strain nth1, hits give low values
[26] = locus YDR069C, strain doa4, hits give low values
[27] = locus YDR137W, strain rgp1, hits give low values
[28] = locus YDR159W, strain sac3, hits give low values
[29] = locus YDR297W, strain sur2, hits give low values
[30] = locus YDR334W, strain swr1, hits give low values
[31] = locus YDR335W, strain msn5, hits give low values
[32] = locus YDR392W, strain spt3, hits give low values
[33] = locus YEL003W, strain gim4, hits give low values
[34] = locus YEL037C, strain rad23, hits give low values
[35] = locus YEL061C, strain CIN8 (second series), hits give low values
[36] = locus YER015W, strain faa2, hits give low values
[37] = locus YER016W, strain bim1, hits give low values
[38] = locus YER111C, strain swi4, hits give low values
[39] = locus YER155C, strain BEM2 (second series), hits give low values
[40] = locus YFR010W, strain ubp6, hits give low values
[41] = locus YGL167C, strain pmr1, hits give low values
[42] = locus YGL173C, strain kem1, hits give low values
[43] = locus YGL227W, strain vid30, hits give low values
[44] = locus YGL240W, strain doc1, hits give low values
[45] = locus YGL253W, strain hxk2, hits give low values
[46] = locus YHR013C, strain ard1, hits give low values
[47] = locus YHR027C, strain rpn1, hits give low values
[48] = locus YHR142W, strain chs7, hits give low values
[49] = locus YJL092W, strain hpr5, hits give low values
[50] = locus YJL095W, strain BCK1 (second series), hits give low values
[51] = locus YJL115W, strain asf1, hits give low values
[52] = locus YJL129C, strain trk1, hits give low values
[53] = locus YJL154C, strain vps35, hits give low values
[54] = locus YJL164C, strain tpk1, hits give low values
[55] = locus YJL166W, strain qcr8, hits give low values
[56] = locus YKL160W, strain elf1, hits give low values
[57] = locus YKR026C, strain gcn3, hits give low values
[58] = locus YKR091W, strain srl3, hits give low values
[59] = locus YLL001W, strain dnm1, hits give low values
[60] = locus YLL026W, hits give low values
[61] = locus YLL041C, strain sdh2, hits give low values
[62] = locus YLR027C, strain aat2, hits give low values
[63] = locus YLR221C, strain rsa3, hits give low values
[64] = locus YLR258W, strain gsy2, hits give low values
[65] = locus YLR262C, strain YPT6 (second series), hits give low values
[66] = locus YLR320W, strain mms22, hits give low values
[67] = locus YLR342W, strain FKS1, hits give low values
[68] = locus YLR357W, strain rsc2, hits give low values
[69] = locus YLR370C, strain arc18, hits give low values
[70] = locus YLR384C, strain iki3, hits give low values
[71] = locus YML120C, strain ndi1, hits give low values
[72] = locus YMR058W, strain fet3, hits give low values
[73] = locus YMR125W, strain sto1, hits give low values
[74] = locus YMR129W, hits give low values
[75] = locus YMR205C, strain PFK2, hits give low values
[76] = locus YMR231W, strain pep5, hits give low values
[77] = locus YNL071W, strain lat1, hits give low values
[78] = locus YNL209W, strain ssb2, hits give low values
[79] = locus YNL248C, strain rpa49, hits give low values
[80] = locus YNL322C, strain KRE1 (second series), hits give low values
[81] = locus YNR049C, strain mso1, hits give low values
[82] = locus YOR001W, strain rrp6, hits give low values
[83] = locus YOR070C, strain gyp1, hits give low values
[84] = locus YOR080W, strain dia2, hits give low values
[85] = locus YOR083W, strain WHI5, hits give low values
[86] = locus YOR106W, strain vam3, hits give low values
[87] = locus YOR265W, strain rbl2, hits give low values
[88] = locus YOR270C, strain vph1, hits give low values
[89] = locus YOR290C, strain snf2, hits give low values
[90] = locus YPL051W, strain arl3, hits give low values
[91] = locus YPL078C, strain atp4, hits give low values
[92] = locus YPL106C, strain sse1, hits give low values
[93] = locus YPL240C, strain hsp82, hits give low values

Measured: normalized growth

Cc1cccc2c3c(ccc12)C1=C(C(=O)C3=O)C(C)CO1 (configuration not stated)
active: [1] 0.128 | [2] 0.174 | [3] 0.263 | [4] 0.756 | [5] 0.163 | [6] 0.72 | [7] 0.133 | [8] 0.141

C[C@H]1COC2=C1C(=O)C(=O)c1c2ccc2c1CCCC2(C)C
inactive: [41] 0.936 | [68] 0.934
active: [9] 0.859 | [10] 0.583 | [11] 0.858 | [12] 0.725 | [13] 0.534 | [14] 0.783 | [15] 0.808 | [16] 0.675 | [17] 0.725 | [18] 0.65 | [19] 0.691 | [20] 0.668 | [21] 0.659 | [22] 0.866 | [23] 0.828 | [24] 0.9 | [25] 0.913 | [26] 0.868 | [27] 0.23 | [28] 0.301 | locus YDR195W, strain ref2 0.823 | [29] 0.75 | [30] 0.729 | [31] 0.658 | [32] 0.0851 | [33] 0.77 | [34] 0.883 | [35] 0.527 | [36] 0.845 | [37] 0.666 | [38] 0.478 | [39] 0.334 | [40] 0.871 | [42] 0.801 | [43] 0.546 | [44] 0.649 | [45] 0.545 | [46] 0.604 | [47] 0.872 | [1] 0.139 | [2] 0.25 | [48] 0.379 | [49] 0.871 | [50] 0.408 | [3] 0.31 | [51] 0.886 | [52] 0.22 | [53] 0.913 | [54] 0.69 | [55] 0.349 | [4] 0.701 | [56] 0.462 | [57] 0.853 | [58] 0.893 | [59] 0.819 | [60] 0.843 | [61] 0.901 | [62] 0.662 | [5] 0.208 | [63] 0.662 | [64] 0.723 | [65] 0.2 | [66] 0.613 | [67] 0.626 | [69] 0.806 | [70] 0.904 | [71] 0.371 | [72] 0.619 | [73] 0.476 | [74] 0.824 | [75] 0.531 | [76] 0.714 | [77] 0.18 | [6] 0.666 | [78] 0.817 | [79] 0.735 | [80] 0.801 | [81] 0.903 | [82] 0.608 | [83] 0.752 | [84] 0.912 | [85] 0.712 | [86] 0.581 | [7] 0.213 | [87] 0.895 | [88] 0.543 | [89] 0.775 | [90] 0.549 | [91] 0.453 | [92] 0.537 | [93] 0.761 | [8] 0.19

Cc1coc2c1C(=O)C(=O)c1c-2ccc2c1CCCC2(C)C
inactive: [9] 0.912 | [11] 0.936 | [12] 0.968 | [14] 0.951 | [15] 0.916 | [17] 0.944 | [18] 0.913 | [21] 0.95 | [22] 0.955 | [23] 0.945 | [24] 0.948 | [25] 0.949 | [26] 0.925 | locus YDR195W, strain ref2 0.989 | [29] 0.951 | [30] 0.923 | [31] 0.929 | [34] 0.947 | [36] 0.951 | [37] 0.926 | [38] 0.953 | [40] 0.902 | [41] 0.946 | [42] 0.97 | [43] 0.962 | [47] 0.957 | [2] 0.859 | [49] 0.94 | [50] 0.925 | [51] 0.953 | [53] 0.957 | [54] 0.927 | [55] 0.94 | locus YJL187C, strain SWE1, hits give low values 0.965 | [4] 0.835 | [57] 0.943 | [58] 0.946 | [60] 0.936 | [61] 0.958 | [64] 0.964 | [68] 1.07 | [69] 0.927 | [70] 0.96 | [72] 0.913 | [73] 0.975 | [74] 0.938 | [76] 0.953 | [78] 0.954 | [79] 1.03 | [80] 0.949 | [81] 0.954 | [82] 0.927 | [84] 0.949 | [85] 0.928 | [7] 0.867 | [87] 0.948 | [88] 0.809 | [89] 0.958 | [92] 0.852 | [93] 0.944 | [8] 0.894
active: [10] 0.869 | [13] 0.882 | [16] 0.815 | [19] 0.904 | [20] 0.91 | [27] 0.439 | [28] 0.582 | [32] 0.196 | [33] 0.903 | [35] 0.905 | [39] 0.592 | [44] 0.801 | [45] 0.828 | [46] 0.815 | [1] 0.81 | [48] 0.868 | [3] 0.855 | [52] 0.738 | [56] 0.886 | [59] 0.886 | [62] 0.911 | [5] 0.821 | [63] 0.873 | [65] 0.485 | [66] 0.79 | [67] 0.904 | [71] 0.905 | [75] 0.735 | [77] 0.766 | [6] 0.82 | [83] 0.911 | [86] 0.852 | [90] 0.913 | [91] 0.853
